For six compounds, Potency, max response and activation results are on record in PubChem BioAssay (NCATS).

Experiment [1] in a line: Cell Viability - BJ (AID 421; calls by dose curve;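 note: potency is the fitted concentration of half-maximal effect; cells exposed to compound for 40 hours at 37 °C before readout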). As to conditions: BJ fibroblast viability, qHTS. The procedure, abridged:
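Cytotoxicity in human BJ foreskin fibroblasts is scored as loss of cellular ATP after a 40-hour exposure, measured by luciferase luminescence. Controls are DMSO and 100 uM tamoxifen.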
On the technique in general: qHTS replaces the single test concentration by a dilution series.

Experiment [2] in a line: Cell Viability - HepG2 (AID 433; calls by dose curve;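 note: potency is the fitted concentration of half-maximal effect; cells exposed to compound for 40 hours; potency for ATP loss meaning cytotoxicity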). The settings on record: qHTS. The procedure, abridged: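 ATP luminescence (CellTiter-Glo) after 40 h compound exposure, 37 °C, HepG2, 1500 cells/well, complete medium. Normalized: DMSO = basal, 100 uM tamoxifen = 100% inhibition. AC50 via standard Hill equation.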
Experiment [3] in a line: Cell Viability - Mesenchymal (AID 546).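 Note: cells exposed to compound for 40 hours before reading.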 As to conditions: mesenchymal cells viability, qHTS; activity change, negative = cytotoxicity: at 91.7 µM (top of the series). In short, it runs like this:
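Human kidney mesenchymal cells from normal renal glomeruli, 1000 cells/well, rested 5 hr at 37 °C, then treated 40 hr at 37 °C in complete medium. Cellular ATP read by CellTiter-Glo luminescence; AC50 from Hill-equation fits.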

Experiment [4] in a line: Cellular Toxicity (caspase-3) Jurkat (AID 655).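 Note: cells exposed to compound for 16 h at 37 °C before reading.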 As to conditions: Jurkat caspase-3 activation, luminescence; caspase-3 activation: at 92.2 µM (top of the series), DMSO = 0%, tamoxifen = 100%. The procedure, abridged: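 Luminescent caspase-3/7 readout (aminoluciferin substrate cleavage) in human T-cell leukemia Jurkat cells after 16 hr compound exposure. Concentration-response normalized to DMSO and 100 uM tamoxifen; AC50 by standard Hill equation.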

A short description of experiment [5]: Cell Viability - LYMP2-003 (AID 965).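 Note: cells exposed to compounds for 24 h before reading; 0% = DMSO only and full effect = 92 µM tetraoctylammonium bromide; nearly all actives have a fitted effect of over 50% in size.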 The settings on record: LYMP2-003 lymphoblastoid cell viability; series mostly up to 92.2 µM. In short, it runs like this: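 CellTiter-Glo luminescence (cellular ATP) after 24 h compound exposure at 37 C in complete medium; 2500 cells/well, 5 h settling beforehand. Concentration-response fitted to standard Hill equation for AC50. Tetraoctylammonium bromide served as positive control.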

Experiment [6] in a line: Cell Viability - LYMP2-011 (AID 969).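 Note: 0% = DMSO only and full inhibition = 92 µM tetraoctylammonium bromide; nearly all actives have a fitted effect of over 60% in size.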 The settings on record: LYMP2-011 lymphoblastoid cells viability; series mostly up to 92.2 µM. The procedure, abridged: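 Acute toxicity is scored as a concentration-dependent drop in intracellular ATP of a human lymphoblastoid line after 24 hr treatment. Values are AC50s modeled with the Hill equation.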
Experiment [7] in a line: Cell Viability - LYMP2-021 (AID 974).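 Note: compound exposure lasts 24 hours at 37 °C; % is set by controls: 0 for no effect and ±100 for the full control effect; nearly all actives have a fitted effect of over 55% in size.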 The settings on record: LYMP2-021 lymphoblastoid cells viability; series mostly up to 92.2 µM. The procedure, abridged:
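Concentration-response cytotoxicity in a human lymphoblastoid line: 24 hr treatment at 37 C in complete culture medium, tetraoctylammonium bromide as positive control, luminescent ATP quantitation as viability measure.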

Experiment [8] can be described thus: Cell Viability - LYMP2-023 (AID 975).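 Note: cellular ATP measured by luciferase luminescence as viability proxy; plate controls were DMSO only for no effect and 92 µM tetraoctylammonium bromide control for full effect; nearly all actives have a fitted effect of over 55% in size.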 As to conditions: LYMP2-023 lymphoblastoid cell viability; series mostly up to 92.2 µM. In short, it runs like this:
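Concentration-dependent drop in intracellular ATP measures acute cytotoxicity in a human lymphoblastoid line treated for 24 hours in complete culture medium. AC50 values are taken from Hill-equation fits of qHTS data.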

Experiment [9] is described as follows: Cell Viability - LYMP2-025 (AID 976).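 Note: plate controls were DMSO only for no effect and tetraoctylammonium bromide control for full effect.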 As to conditions: LYMP2-025 lymphoblastoid cell viability; series mostly up to 92.2 µM. In short, it runs like this: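 In qHTS format, LYMP2-025 lymphoblastoid cells in complete culture medium received compound for 24 hr; ATP-based CellTiter-Glo signal gave viability, with AC50 derived by Hill equation.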
Experiment [10] is described as follows: Cell Viability - LYMP2-002 (AID 977).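 Note: plate controls were DMSO only for no effect and 92 µM tetraoctylammonium bromide for full effect.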 The settings on record: LYMP2-002 lymphoblastoid cell viability, qHTS; series mostly up to 92.2 µM. The procedure, abridged: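 Human lymphoblastoid LYMP2-002 cells, 2500 per well, exposed to compounds for 24 h at 37 C in complete medium; viability read as intracellular ATP by CellTiter-Glo luminescence, AC50 from Hill fits.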

A short description of experiment [11]: Cell Viability - LYMP2-008 (AID 980). Note: % is set by controls: 0 for no effect and ±100 for the full control effect; nearly all actives have a fitted effect of over 60% in size. As to conditions: LYMP2-008 lymphoblastoid cell viability, qHTS; series mostly up to 92.2 µM. In short, it runs like this:
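Acute cytotoxicity is scored as concentration-dependent loss of cellular ATP in a human lymphoblastoid line after 24 hr treatment at 37 C. ATP is quantified by luciferase luminescence.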

Experiment [12] is described as follows: Cell Viability - LYMP2-014 (AID 983).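 Note: plate controls were DMSO only for no effect and 92 µM tetraoctylammonium bromide for full effect; nearly all actives have a fitted effect of over 50% in size.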 The settings on record: LYMP2-014 lymphoblastoid cells, viability qHTS; series mostly up to 92.2 µM. The procedure, abridged: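 Decrease in intracellular ATP after 24 hr treatment at 37 C, measured by luciferase luminescence, indicated cytotoxicity. Concentration-response data were fitted with the standard Hill equation to give AC50.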

Experiment [13] is described as follows: Cell Viability - LYMP2-016 (AID 984). Note: % is set by controls: 0 for no effect and ±100 for the full control effect; nearly all actives have a fitted effect of over 55% in size. The settings on record: LYMP2-016 lymphoblastoid cell viability, qHTS; series mostly up to 92.2 µM. In short, it runs like this:
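qHTS, 1536-well: 2500 LYMP2-016 cells/well, 5 hr 37 C, compound added, 24 hr 37 C, CellTiter-Glo 30 min RT, luminescence. Tetraoctylammonium bromide positive control. AC50 via Hill fit.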

Experiment [14] is described as follows: Cell Viability - LYMP2-018 (AID 985).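 Note: compound exposure lasted 24 hr at 37 °C; plate controls were DMSO only for no effect and tetraoctylammonium bromide at 92 µM for full effect; nearly all actives have a fitted effect of over 50% in size.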 As to conditions: LYMP2-018 lymphoblastoid cells, viability (qHTS); series mostly up to 92.2 µM. The procedure, abridged:
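Acute cytotoxicity is scored as a concentration-dependent drop in intracellular ATP after 24 hr exposure of the lymphoblastoid line in complete culture medium, measured by luciferase luminescence. Potency is expressed as AC50 from Hill modelling.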

The nature of experiment [15]: Cell Viability - LYMP2-022 (AID 987).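 Note: 0% = DMSO alone and full effect = tetraoctylammonium bromide at 92 µM; nearly all actives have a fitted effect of over 55% in size.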 As to conditions: LYMP2-022 lymphoblastoid cell viability; series mostly up to 92.2 µM. The procedure, abridged: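 Acute toxicity in a human lymphoblastoid line is scored as decreased intracellular ATP after 24 hr compound treatment at 37 C. ATP is measured by CellTiter-Glo luminescence; curves are fitted with the Hill equation to give AC50.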

A short description of experiment [16]: Cell Viability - LYMP2-024 (AID 988).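 Note: plate controls were DMSO only for no effect and 92 µM tetraoctylammonium bromide for full effect; nearly all actives have a fitted effect of over 60% in size.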 The settings on record: LYMP2-024 lymphoblastoid cell viability; series mostly up to 92.2 µM. The procedure, abridged: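 Acute toxicity is measured as concentration-dependent loss of intracellular ATP in a human lymphoblastoid line treated 24 hours at 37 C. Luciferase luminescence quantifies ATP; AC50 values come from standard Hill-equation modelling.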

Experiment [17] in a line: Cell Viability - LYMP2-026 (AID 989). Note: % is set by controls: 0 for no effect and ±100 for the full control effect; nearly all actives have a fitted effect of over 50% in size. The settings on record: LYMP2-026 lymphoblastoid cell viability, qHTS; series mostly up to 92.2 µM. The procedure, abridged:
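Concentration-dependent loss of intracellular ATP in human lymphoblastoid cells after 24 hr at 37 C, quantified by luciferase luminescence. AC50 derived from standard Hill equation.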

Experiment [18] can be described thus: qHTS assay for small molecule antagonists of retinoid X receptor alpha signaling (AID 588546; active = well fitted inhibition curve with a large enough effect in the signal ratio, with a control signal flat, not every such curve was filed as active; the % refers to the signal ratio;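 note: cells stimulated with 9-cis-retinoic acid as agonist; % is set by controls: 0 for no effect and ±100 for the full control effect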). As to conditions: HEK293T RXRa-UAS-bla, beta-lactamase ratio, antagonist mode; measured here: W530 green channel, cytotoxicity proxy. The procedure, abridged: (§1)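 Beta-lactamase reporter inhibition, read as CCF4 fluorescence ratio (ex 405, em 460/530 nm) after 2 h at RT. HEK293T UAS-bla cells, 2500/well, were stimulated with 9-cis-RA at 500 or 100 nM final alongside test compound for 18 h at 37 C.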

In experiment [19] the target is Retinoic acid receptor RXR-alpha (Homo sapiens) (UniProt P19793). The description is as above. The settings on record: HEK293T RXRa-UAS-bla, beta-lactamase ratio, antagonist mode. In short, it runs like this:
as §1

Experiment [20] in a line: qHTS assay for environmental chemicals that activate the Aryl hydrocarbon Receptor (AhR) signaling pathway (AID 651777). Note: % of control where 0% means no effect; nearly all actives have a fitted effect of over 15% in size. As to conditions: 1A2-DRE human hepatoma cells, luciferase, 24 h; activation: stronger effect = higher value. In short, it runs like this: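 AhR activation is scored as a rise in luciferase from a stable DRE–CYP1A2 promoter construct in human hepatoma cells. Treatment lasts 24 hr at 37 C; detection uses One-Glo after 30 min at room temperature.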

Molecules are shown by their SMILES. Values joined by “and” are separate entries in the source; they are usually repeats but may differ in a detail not shown here. Identical values can stand only once. Records with an inconclusive call do not appear. Active and inactive are the calls of the source. Unless noted, calls come from the whole dose curve; as a rule, active = well fitted curve in the direction sought with a large enough effect; inconclusive = small, poorly fitted or top-dose-only effect, or another doubt; inactive = no such curve, though single readings can be large; an effect the other way counts as inactive or inconclusive.

Chain of Retinoic acid receptor RXR-alpha (Homo sapiens) (P19793 whole entry, looked up): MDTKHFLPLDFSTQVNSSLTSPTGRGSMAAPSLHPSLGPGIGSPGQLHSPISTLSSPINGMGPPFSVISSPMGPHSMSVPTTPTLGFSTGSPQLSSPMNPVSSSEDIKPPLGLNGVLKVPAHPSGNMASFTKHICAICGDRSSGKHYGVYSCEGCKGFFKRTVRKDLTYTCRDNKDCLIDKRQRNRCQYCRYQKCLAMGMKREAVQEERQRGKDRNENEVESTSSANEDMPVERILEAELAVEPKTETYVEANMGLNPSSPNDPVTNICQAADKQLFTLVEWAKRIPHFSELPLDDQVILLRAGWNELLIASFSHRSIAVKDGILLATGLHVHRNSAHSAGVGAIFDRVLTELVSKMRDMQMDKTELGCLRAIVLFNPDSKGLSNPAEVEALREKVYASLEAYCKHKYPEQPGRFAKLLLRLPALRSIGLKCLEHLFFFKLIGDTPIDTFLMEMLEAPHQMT

For the compound `c1ccc(COCc2ccccc2)cc1`, the Potency in experiment [1] and in experiment [2] was > 92 µM (inactive) in each case. The Potency result in experiment [3], in experiment [4], in experiment [5], in [6], in experiment [7] and in [8] was “inactive” in each case. Besides, the Potency result in experiment [9], in [10], in experiment [11], in [12], in experiment [13] and in experiment [14] was “inactive” in each case. For the same compound, the Potency entry in experiment [15], in [16] and in experiment [17] was “inactive” in each case. In addition, the max response in [18] is -0.558%; in [19] it was -1.13% (inactive). The activation in [20] is -0.601% (inactive).
With `CCCCC(CC)COCCCN` (centres undefined), the Potency in [1] and in experiment [2] was > 92 µM (inactive) each time. The Potency entry in experiment [3], in experiment [4], in [5], in experiment [6], in experiment [7] and in [8] was “inactive” in each case. Besides, the Potency result in experiment [9], in experiment [10], in experiment [11], in experiment [12], in [13] and in experiment [15] was “inactive” each time. For the same compound, the Potency entry in experiment [16] and in experiment [17] was “inactive” each time. The max response in experiment [18] is 3.99%; in experiment [19] it was 10.8% (inactive). In addition, the activation in experiment [20] was -0.398% (inactive).
For `CCOC(=O)C1OC1c1ccccc1` (centres undefined), the Potency in experiment [1] and in experiment [2] was > 92 µM (inactive) in each case. The Potency entry in experiment [3], in experiment [4], in experiment [5], in [6], in experiment [7] and in [8] was “inactive” in each case. Moreover, the Potency entry in [9], in experiment [10], in experiment [11], in [12], in experiment [13] and in experiment [14] was “inactive” in each case. For the same compound, the Potency result in [15], in experiment [16] and in experiment [17] was “inactive” each time. The max response in [18] was -0.854%; in experiment [19] it was 9.69% (inactive). The activation in experiment [20] is -0.0092% (inactive).
Turning to `c1ccc2ncccc2c1`, the Potency in experiment [1] and in experiment [2] was > 92 µM (inactive) throughout. Also, the Potency result in experiment [3], in experiment [4], in experiment [5], in experiment [6], in [7] and in [8] was “inactive” throughout. The Potency result in experiment [9], in [10], in experiment [11], in experiment [12], in experiment [13] and in [14] was “inactive” in each case. In addition, the Potency result in [15], in [16] and in experiment [17] was “inactive” in each case. In addition, the max response was -0.528% in experiment [18] and 0.834% (inactive) in experiment [19]. For the same compound, the activation in experiment [20] was -0.0283% (inactive).
`CC(=O)OCc1ccc2c(c1)OCO2`: the Potency in experiment [1] and in experiment [2] was > 92 µM (inactive) in each case. Further, the Potency entry in experiment [3], in experiment [4], in experiment [5], in experiment [6], in [7] and in experiment [8] was “inactive” throughout. Moreover, the Potency result in experiment [9], in [10], in experiment [11], in experiment [12], in [13] and in experiment [14] was “inactive” in each case. The Potency result in [15], in experiment [16] and in [17] was “inactive” in each case. The max response is 8.84% in experiment [18] and 24.9% (inactive) in experiment [19]. Further, the activation in [20] is 1.36% (inactive).
Regarding `OCC(CO)(CBr)CBr`, the Potency in experiment [1] and in experiment [2] was > 92 µM (inactive) each time. Also, the Potency result in [3], in [4], in experiment [5], in experiment [6], in experiment [7] and in [8] was “inactive” in each case. Further, the Potency result in [9], in [10], in experiment [11], in experiment [12], in experiment [13] and in experiment [14] was “inactive” each time. The Potency entry in experiment [15], in [16] and in experiment [17] was “inactive” each time. Besides, the max response is 6.52% and -5.45% in experiment [18]; 4.02% (inactive) and -1.76% (inactive) in experiment [19]. Further, in experiment [20], the activation is 0.992% (inactive) and 2.31% (inactive).
